Consider 32 molecules from PubChem BioAssay (EPA / NIEHS).

Usually AC50 stands for the midpoint of the concentration-response curve, whichever way the signal moves.

Results filed as inconclusive are left out. Activity calls are given as the source filed them. How the source made its calls: active means hit-call score of the fitted dose curve at least 0.9, where 1 is the maximum; inconclusive means response in the unintended direction; inactive means score below 0.9.

A short description of one experiment: Tanguay_ZF_120hpf_SOMI_legacy: (Legacy) Oregon State University Tanguay Lab 120 Hour Post-fertilization zebrafish Assay for Somite Malformation (AID 2283647). In short, it runs like this: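 Binary somite-defect scoring at 120 hpf, omitted for embryos that died, in wild-type (Tropical 5D) zebrafish with chorion removed by pronase at 4 hpf; static exposure began 6 hpf, single embryos per well, 28C, 0.64% DMSO; fitted positive versus DMSO.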
For the molecule `C=CC(=O)NCNC(=O)C=C`, the molecule was called inactive.

Regarding `Cc1ccccc1[N+](=O)[O-]`, the result was inactive.

In the case of `NS(=O)(=O)C(F)(F)C(F)(F)C(F)(F)C(F)(F)C(F)(F)C(F)(F)C(F)(F)C(F)(F)F`, the molecule was called inactive.

Regarding `ClC1=C(Cl)[C@]2(Cl)[C@@H]3[C@@H](Cl)[C@H]4O[C@H]4[C@@H]3C1(Cl)C2(Cl)Cl`, the molecule was called inactive.

For the molecule `Nn1cnnc1`, the molecule was called inactive.

As to `CCC(=O)O[C@H]1CC[C@H]2[C@@H]3CCC4=CC(=O)CC[C@]4(C)[C@H]3CC[C@]12C`, the molecule was called inactive.

For the molecule `CC1=C2C[C@H]3[C@@H](CC=C4C[C@@H](O)CC[C@@]43C)[C@@H]2CC[C@]12O[C@@H]1C[C@H](C)CN[C@H]1[C@H]2C`, the call was inactive.

In the case of `Cc1cc2c3c(c1)C(c1ccccc1)=N[C@@H](NC(=O)c1ccncc1)C(=O)N3CC2`, the molecule was classed as inactive.

With `Cc1cccc([N+](=O)[O-])c1`, the call was inactive.

For the molecule `ClC1=C(Cl)[C@]2(Cl)[C@@H]3[C@H]4C[C@H]([C@@H]5O[C@H]45)[C@@H]3[C@@]1(Cl)C2(Cl)Cl`, the AC50 is 65.6 µM (active).

As to `Cc1ccccc1CO[C@@H]1C[C@@]2(C(C)C)CC[C@]1(C)O2`, the result was inactive.

As for `CO/C=C(/C(=O)OC)c1ccccc1COc1cccc(C(F)(F)F)n1`, the AC50 was 18.1 µM (active).

As for `O=C(O)C(F)(F)C(F)(F)C(F)(F)C(F)(F)C(F)(F)C(F)(F)C(F)(F)C(F)(F)F`, the outcome was inactive.

For `O=C(N[C@H]1CN2CCC1CC2)c1cc2ccoc2cn1`, the call was inactive.

As for `C=CC(N)=O`, the molecule was classed as inactive.

Take `CCNc1nc(NC(C)C)nc(SC)n1`: the molecule was classed as inactive.

Consider `CCC(C)c1cc([N+](=O)[O-])cc([N+](=O)[O-])c1O` (stereo not given), for which the molecule was called inactive.

With `O=NN(c1ccccc1)c1ccccc1`, the molecule was called inactive.

As to `CC(C)C(=O)OCC(C)(C)C(OC(=O)C(C)C)C(C)C` (stereo not given), the molecule was classed as inactive.

Take `Cc1cc(-c2ccc(N)c(C)c2)ccc1N`: the outcome was inactive.

Consider `Nc1ccc(-c2ccc(N)cc2)cc1`, for which the outcome was inactive.

`Cc1ccccc1O`: the molecule was classed as inactive.

Consider `CCOCCOC(C)=O`, for which the molecule was classed as inactive.

Regarding `CCCCCCCCOC(=O)c1ccccc1C(=O)OCCCCCCCC`, the molecule was called inactive.

As for `Cc1ccc(O)c(C)c1`, the outcome was inactive.

Regarding `Oc1c(Cl)c(Cl)c(Cl)c(Cl)c1Cl`, the outcome was inactive.

For the molecule `CN(C)CCO`, the call was inactive.

On to `O=C(NC(=O)c1c(F)cccc1F)Nc1cc(Cl)c(OC(F)(F)C(F)F)c(Cl)c1`, for which the outcome was inactive.

Regarding `CCC(C)(CC)c1cc(NC(=O)c2c(OC)cccc2OC)on1`, the outcome was inactive.

Another experiment is described as follows: Tanguay_ZF_120hpf_PFIN_legacy: (Legacy) Oregon State University Tanguay Lab 120 Hour Post-fertilization zebrafish Assay for Pectoral Fin Malformation (AID 2283648).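 Further: each larva judged yes or no for fin defect by brightfield with dead larvae skipped.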 In short, it runs like this:
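Pectoral fin malformation was recorded as a binary endpoint at 120 hpf in wild-type Tropical 5D larvae, which had been dechorionated and exposed statically from 6 hpf at 28C in 0.64% DMSO. Dead embryos were excluded.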
For the molecule `C=CC(=O)NCNC(=O)C=C`, the call was inactive.

On to `Cc1ccccc1[N+](=O)[O-]`, for which the result was inactive.

Regarding `NS(=O)(=O)C(F)(F)C(F)(F)C(F)(F)C(F)(F)C(F)(F)C(F)(F)C(F)(F)C(F)(F)F`, the molecule was called inactive.

With `ClC1=C(Cl)[C@]2(Cl)[C@@H]3[C@@H](Cl)[C@H]4O[C@H]4[C@@H]3C1(Cl)C2(Cl)Cl`, the call was inactive.

As to `Nn1cnnc1`, the call was inactive.

On to `CCC(=O)O[C@H]1CC[C@H]2[C@@H]3CCC4=CC(=O)CC[C@]4(C)[C@H]3CC[C@]12C`, for which the molecule was called inactive.

Take `CC1=C2C[C@H]3[C@@H](CC=C4C[C@@H](O)CC[C@@]43C)[C@@H]2CC[C@]12O[C@@H]1C[C@H](C)CN[C@H]1[C@H]2C`: the AC50 was 21.8 µM (active).

As to `Cc1cc2c3c(c1)C(c1ccccc1)=N[C@@H](NC(=O)c1ccncc1)C(=O)N3CC2`, the outcome was inactive.

As to `Cc1cccc([N+](=O)[O-])c1`, the result was inactive.

Regarding `ClC1=C(Cl)[C@]2(Cl)[C@@H]3[C@H]4C[C@H]([C@@H]5O[C@H]45)[C@@H]3[C@@]1(Cl)C2(Cl)Cl`, the molecule was classed as inactive.

Turning to `Cc1ccccc1CO[C@@H]1C[C@@]2(C(C)C)CC[C@]1(C)O2`, the result was inactive.

`CO/C=C(/C(=O)OC)c1ccccc1COc1cccc(C(F)(F)F)n1`: the AC50 was 5.66 µM (active).

As to `O=C(O)C(F)(F)C(F)(F)C(F)(F)C(F)(F)C(F)(F)C(F)(F)C(F)(F)C(F)(F)F`, the call was inactive.

On to `N#Cc1ccc(N(CC(N)=O)CC(F)(F)F)cc1C(F)(F)F`, for which the result was inactive.

As to `O=C(N[C@H]1CN2CCC1CC2)c1cc2ccoc2cn1`, the molecule was classed as inactive.

For the molecule `C=CC(N)=O`, the molecule was classed as inactive.

Regarding `CCNc1nc(NC(C)C)nc(SC)n1`, the result was inactive.

As for `Oc1ccc(C(c2ccc(O)cc2)(C(F)(F)F)C(F)(F)F)cc1`, the concentration at half-maximal activity (AC50) was 53.3 µM (active).

As for `CCOC(=O)C(O)(c1ccc(Cl)cc1)c1ccc(Cl)cc1`, the call was inactive.

As to `CCC(C)c1cc([N+](=O)[O-])cc([N+](=O)[O-])c1O` (stereo not given), the result was inactive.

`O=NN(c1ccccc1)c1ccccc1`: the molecule was called inactive.

In the case of `Cc1cc(-c2ccc(N)c(C)c2)ccc1N`, the molecule was classed as inactive.

Regarding `Nc1ccc(-c2ccc(N)cc2)cc1`, the result was inactive.

On to `Cc1ccccc1O`, for which the molecule was called inactive.

Regarding `CCOCCOC(C)=O`, the molecule was classed as inactive.

On to `CCCCCCCCOC(=O)c1ccccc1C(=O)OCCCCCCCC`, for which the outcome was inactive.

As for `Cc1ccc(O)c(C)c1`, the call was inactive.

As for `Oc1c(Cl)c(Cl)c(Cl)c(Cl)c1Cl`, the outcome was inactive.

Take `CN(C)CCO`: the molecule was classed as inactive.

Regarding `O=C(NC(=O)c1c(F)cccc1F)Nc1cc(Cl)c(OC(F)(F)C(F)F)c(Cl)c1`, the molecule was called inactive.

For `CCC(C)(CC)c1cc(NC(=O)c2c(OC)cccc2OC)on1`, the outcome was inactive.
